# Test system: RXRa DBDmut IVT, anti-RXR (DBD mutation: RXRa K156A/R161A, NR concentration 90 nM)
# Assay: PBM binding z-score (relative to random genomic background probes); higher = stronger binding; sequences stand for … in GC…GCGATTGACAGCGTAGAATGAAGG
# Method in brief: (§1)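 Each nuclear receptor dimer, without ligand, was incubated for 1 h on custom Agilent 4×180K protein-binding microarrays. Binding was detected with antibodies against each partner (one per run), and scanned fluorescence was regression-normalized. The binding z-scores are referenced to random human genomic background probes.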
row,Sequence,PBM binding z-score
1,TAGCCTAGGTCATGCGGTCCAGTATAGTGTCGGC,1.05
2,CAAACTAGGTCACTGGAAGGTCAAAGTCCGCATG,1.96
3,TCTCGGAGGACACGAAAGGTCAGAGCCCGACATC,0.988
4,CCTTACGGGTCAAGGTTCTAGCACGGGTGGTACG,0.551
5,ACCGACAGGTGAGTGAAGGTAACTCAGCTGGACG,-0.459
6,TCTATTACTTGATTAGGGCAACCGAAACAGCGGA,1.1
7,CCTGCTAGGTCAATGGTCAGCAAAAGCAGCTCGC,1.78
8,CCTATTAGTTGACCATAAGGGGAACCGAAGCTCG,0.467
9,ACTAGTTGGTCAGCTGAAGTCACACACAATTCGG,0.337
10,TCTTGTAGATCAATAGAGGTTCAGAAAGTGCGCT,0.728
11,CTGCCTAGGTCAGGGCCAGTATAGGAGGAACGTT,-0.445
12,ACTCGGAGGACAAAGGTCAGAGCCACGCCAGTGA,1.27
13,CGAACGAGGGCGTGAGTTGATAGCAAATGCCGAT,1.36
14,GGTACAGGGTCAGCTAGAGGCCAGAGTATGGAAA,1.01
15,TCTATTAGTTGAAGGGCTACCGACGAGTCCGTTT,1.63
16,AGAATGAGCTTATTAAGATCAGGGAATTGCGGTC,-0.496
17,ACAGACAGGTGATGAAGGTGACTCAGGCTATCAT,-0.283
18,ATCTCTAGGTAAAGTTCAGTGAGAGATCGATAGA,1.21

# Test system: RXRa homodimer (NR concentration 180 nM)
# Assay: as above
# Method in brief: as §1
row,Sequence,PBM binding z-score
1,TCTCGGAGGACACGAAAGGTCAGATCTCGACATC,3.65
2,CCTCGGAGGACAGAGGGTCAGAGCTGTCCGCTTT,1.6
3,ATCTCTAGGTAAGACTCAGTTTAGTGAAGAACGC,-0.191
4,ATCGAAAGGTCGAAGGTGAGTATCCCCACCCGAA,4.73
5,AATACAGGGGCATCGTAGGCCAGAGTACGCACAG,0.784
6,CGTCCAAGGTCAAGTTCAGTGAAAGAGACTCGAA,6.26
7,CGTCCAAGGCCAGCAGGTCAGTGAAAGCGACGTG,0.648
8,GATACAGGGTCAAGGCTAGAGTACGCGTATTGAT,5.93
9,TGTCTAAGTTCAAAGGTAACGTAAGTATCCACAC,5.62
10,TCAGACAGGTGAATGTAACTCAGGTACGCAGTCG,0.802
11,TGAATGAGGGTATAAGATCAGGGAACGTTGCAAA,0.383
12,CCTATCAGTTGACCATAAGGGCAACCGAAGCTCG,0.916
13,CCTTACGGGTCACTGACACGTTATAGCATTTGGA,4.94
14,CCAGACAGGTGAGAAGATAACTCAGCCTCGATTA,0.262
15,CAAACTAGGTCACCAAAGGTCAAAGTCGAATGAC,7.91
16,CAGCCTAGGTCAGGGCCGGTATAGGAGGAACGTT,1.56
17,AGAATGAGGTTATACGTAGATCAGGCAAGAAAGT,2.14
18,GCAGACAGGTGAAACGCATGTAACTCAGGGTGGC,0.749
19,TCTATTAGTTGATTAGGGCACCCGAAACAGCGGA,0.445
20,AGTCAACGTTCATCTAGGTAACGTAAGATATGCT,0.0603

row,Sequence,PBM binding z-score
1,GCTTGAAGATCAAGGTTAAGAAAGACTAAGCTAA,0.877
2,AGAATGACGTTATTAAGATCAGGGAATTGCGGTC,-0.18
3,TAGCCTAGGTCATGCGGTCCAGTATAGTGTCGGC,2.94
4,CAAACTAGGTCACTGGAAGGTCAAAGTCCGCATG,5.54
5,TCTCGGAGGACACGAAAGGTCAGAGCCCGACATC,3.95
6,CCTTACGGGTCAAGGTTCTAGCACGGGTGGTACG,4.96
7,ACCGACAGGTGAGTGAAGGTAACTCAGCTGGACG,0.0984
8,TCTATTACTTGATTAGGGCAACCGAAACAGCGGA,0.781
9,CCTGCTAGGTCAATGGTCAGCAAAAGCAGCTCGC,2.47
10,CCTATTAGTTGACCATAAGGGGAACCGAAGCTCG,0.236
11,ACTAGTTGGTCAGCTGAAGTCACACACAATTCGG,0.297
12,TCTTGTAGATCAATAGAGGTTCAGAAAGTGCGCT,0.478
13,CTGCCTAGGTCAGGGCCAGTATAGGAGGAACGTT,1.25
14,ACTCGGAGGACAAAGGTCAGAGCCACGCCAGTGA,6.11
15,CGAACGAGGGCGTGAGTTGATAGCAAATGCCGAT,0.221
16,GGTACAGGGTCAGCTAGAGGCCAGAGTATGGAAA,4.27
17,TCTATTAGTTGAAGGGCTACCGACGAGTCCGTTT,0.354
18,AGAATGAGCTTATTAAGATCAGGGAATTGCGGTC,-0.0846
19,ACAGACAGGTGATGAAGGTGACTCAGGCTATCAT,0.581
20,ATCTCTAGGTAAAGTTCAGTGAGAGATCGATAGA,1.06

# Source: the supplement of paper PMC6555819
